Laboratory results reported in the supplement of paper PMC10037445.
Whole data set: some 2,900 compounds, median “NF-kB SEAP reporter activity, fold change vs agonist alone” near 0.99, cut for the highest 2% near 2.6. This excerpt belongs to a sample that is enriched for the highest values.

Experiments:
RAW-Dual [1] = experiment: NF-kB SEAP reporter activity, fold change vs agonist alone; higher = enhanced NF-kB activity; conditions: library stock concentration (final ~1000-fold dilution): 10 mM
Procedure, shortened: (§1)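 RAW-Dual macrophages (50,000 cells/well in DMEM, 384-well plates) received 50 nL of library stock by pin tool, then a PRR agonist 1 h later, and were kept at 37 °C, 5% CO2. After 20 hours, supernatant was read for IRF by QuantiLuc luminescence and for NF-κB by QuantiBlue absorbance at 620 nm. Reporter activity is fold change over agonist-alone wells. Cytotoxic wells had IncuCyte confluency below 70% of agonist controls in both mask sets.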

RAW-Dual [2] = experiment: NF-kB SEAP reporter activity, fold change vs agonist alone; cytotoxicity flag (confluency mask): not cytotoxic; higher = enhanced NF-kB activity
Procedure, shortened: as §1

RAW-Dual [3] = experiment: NF-kB SEAP reporter activity, fold change vs agonist alone; cytotoxicity flag (confluency mask): cytotoxic (confluency <70% of control); higher = enhanced NF-kB activity
Procedure, shortened: as §1

[4] = cytotoxicity flag (confluency mask): not cytotoxic, agonist: Imiquimod (TLR7) […]
[5] = cytotoxicity flag (confluency mask): not cytotoxic, agonist: MPLA (TLR4) […]
[6] = agonist: ODN 1826 (TLR9) 0.5 ug/mL
[7] = agonist: Pam2CSK4 (TLR2/6) 0.1 ug/mL
[8] = agonist: Pam3CSK4 (TLR2/1) 0.1 ug/mL

**Q.** For `CC(NCc1ccc(OCc2cccc(F)c2)cc1)C(N)=O.CS(=O)(=O)O` (configuration not stated), which “NF-kB SEAP reporter activity” value (RAW-Dual [1]; [4]) is on record?
**A.** The value was 1.73.

**Q.** And the “NF-kB SEAP reporter activity” value (RAW-Dual [1]; [5])?
**A.** Its value is 1.07.

**Q.** What does the source list for `CC(NCc1ccc(OCc2cccc(F)c2)cc1)C(N)=O.CS(=O)(=O)O` (configuration not stated) (library stock concentration (final ~1000-fold dilution): 10 mM)?
**A.** NF-kB SEAP reporter activity (RAW-Dual [2]; agonist: LPS (TLR4) 0.1 ug/mL): 1.08; NF-kB SEAP reporter activity (RAW-Dual [2]; [6]): 1.17; NF-kB SEAP reporter activity (RAW-Dual [2]; [7]): 0.813; NF-kB SEAP reporter activity (RAW-Dual [2]; [8]): 1.1

**Q.** With `CCc1cnn2c(NCc3ccc[n+]([O-])c3)cc(N3CCCCC3CCO)nc12` (configuration not stated) (library stock concentration (final ~1000-fold dilution): 10 mM) as the molecule, how does the “NF-kB SEAP reporter activity” value (RAW-Dual [3]; agonist: LPS (TLR4) 0.1 ug/mL) read?
**A.** The value was 0.193.

**Q.** And the “NF-kB SEAP reporter activity” value (RAW-Dual [3]; [6])?
**A.** The value was 0.198.

**Q.** What about the “NF-kB SEAP reporter activity” value (RAW-Dual [3]; [7]) of the same molecule?
**A.** The value was 0.0843.

**Q.** And the “NF-kB SEAP reporter activity” value (RAW-Dual [3]; [8])?
**A.** Its value is 0.182.

**Q.** With `CCc1cnn2c(NCc3ccc[n+]([O-])c3)cc(N3CCCCC3CCO)nc12` (configuration not stated) as the molecule, how does the “NF-kB SEAP reporter activity” value (RAW-Dual [1]; cytotoxicity flag (confluency mask): cytotoxic (confluency <70% of control), agonist: Imiquimod (TLR7) […]) read?
**A.** Its value is 0.308.

**Q.** What about the “NF-kB SEAP reporter activity” value (RAW-Dual [1]; cytotoxicity flag (confluency mask): cytotoxic (confluency <70% of control), agonist: MPLA (TLR4) […]) of the same molecule?
**A.** The value was 0.225.

**Q.** Which “NF-kB SEAP reporter activity” value (RAW-Dual [1]; [5]) does the source give for `Cc1cn(-c2cc(NC(=O)c3ccc(C)c(Nc4nccc(-c5cccnc5)n4)c3)cc(C(F)(F)F)c2)cn1.Cl` here?
**A.** Its value is 2.49.

**Q.** With `Cc1cn(-c2cc(NC(=O)c3ccc(C)c(Nc4nccc(-c5cccnc5)n4)c3)cc(C(F)(F)F)c2)cn1.Cl` (library stock concentration (final ~1000-fold dilution): 10 mM) as the molecule, how does the “NF-kB SEAP reporter activity” value (RAW-Dual [2]; agonist: LPS (TLR4) 0.1 ug/mL) read?
**A.** The value was 2.23.

**Q.** What about the “NF-kB SEAP reporter activity” value (RAW-Dual [2]; [6]) of the same molecule?
**A.** Its value is 1.41.

**Q.** What about the “NF-kB SEAP reporter activity” value (RAW-Dual [2]; [7]) of the same molecule?
**A.** Its value is 0.403.

**Q.** What about the “NF-kB SEAP reporter activity” value (RAW-Dual [2]; [8]) of the same molecule?
**A.** The value was 0.466.

**Q.** Which “NF-kB SEAP reporter activity” value (RAW-Dual [1]; [5]) does the source give for `Nc1nc(NC2CC2)c2ncn(C3C=CC(CO)C3)c2n1` (configuration not stated) here?
**A.** The value was 1.16.

**Q.** Which results are given for `Nc1nc(NC2CC2)c2ncn(C3C=CC(CO)C3)c2n1` (configuration not stated) (library stock concentration (final ~1000-fold dilution): 10 mM)?
**A.** NF-kB SEAP reporter activity (RAW-Dual [2]; agonist: LPS (TLR4) 0.1 ug/mL): 1.05; NF-kB SEAP reporter activity (RAW-Dual [2]; [6]): 1.07; NF-kB SEAP reporter activity (RAW-Dual [2]; [7]): 1.35; NF-kB SEAP reporter activity (RAW-Dual [2]; [8]): 1.07

**Q.** For `CCN(CC)C(=O)C1(c2ccccc2)CC1CN.Cl` (configuration not stated) (library stock concentration (final ~1000-fold dilution): 10 mM), which “NF-kB SEAP reporter activity” value (RAW-Dual [2]; agonist: LPS (TLR4) 0.1 ug/mL) is on record?
**A.** The value was 0.999.

**Q.** And the “NF-kB SEAP reporter activity” value (RAW-Dual [2]; [6])?
**A.** The value was 0.858.

**Q.** And the “NF-kB SEAP reporter activity” value (RAW-Dual [2]; [7])?
**A.** The value was 0.856.

**Q.** What about the “NF-kB SEAP reporter activity” value (RAW-Dual [2]; [8]) of the same molecule?
**A.** Its value is 1.18.

**Q.** For `CCN(CC)C(=O)C1(c2ccccc2)CC1CN.Cl` (configuration not stated), which “NF-kB SEAP reporter activity” value (RAW-Dual [1]; [4]) is on record?
**A.** The value was 1.02.

**Q.** What about the “NF-kB SEAP reporter activity” value (RAW-Dual [1]; [5]) of the same molecule?
**A.** Its value is 1.1.

**Q.** Which results are given for `CC(=O)O.NCc1ccc(S(N)(=O)=O)cc1`?
**A.** NF-kB SEAP reporter activity (RAW-Dual [1]; [4]): 1.17; NF-kB SEAP reporter activity (RAW-Dual [1]; [5]): 1.03

**Q.** With `CC(=O)O.NCc1ccc(S(N)(=O)=O)cc1` (library stock concentration (final ~1000-fold dilution): 10 mM) as the molecule, how does the “NF-kB SEAP reporter activity” value (RAW-Dual [2]; agonist: LPS (TLR4) 0.1 ug/mL) read?
**A.** Its value is 1.04.

**Q.** And the “NF-kB SEAP reporter activity” value (RAW-Dual [2]; [6])?
**A.** Its value is 1.01.

**Q.** What about the “NF-kB SEAP reporter activity” value (RAW-Dual [2]; [7]) of the same molecule?
**A.** Its value is 0.927.

**Q.** What about the “NF-kB SEAP reporter activity” value (RAW-Dual [2]; [8]) of the same molecule?
**A.** Its value is 1.23.

**Q.** How did the “NF-kB SEAP reporter activity” value (RAW-Dual [2]; agonist: LPS (TLR4) 0.1 ug/mL) turn out when `CC1(C)CC(=O)c2c(C(F)(F)F)nn(-c3ccc(C(N)=O)c(NC4CCC(OC(=O)CN)CC4)c3)c2C1` (configuration not stated) (library stock concentration (final ~1000-fold dilution): 10 mM) was run?
**A.** Its value is 0.226.

**Q.** And the “NF-kB SEAP reporter activity” value (RAW-Dual [2]; [6])?
**A.** The value was 0.929.

**Q.** What about the “NF-kB SEAP reporter activity” value (RAW-Dual [2]; [7]) of the same molecule?
**A.** Its value is 0.113.

**Q.** What about the “NF-kB SEAP reporter activity” value (RAW-Dual [2]; [8]) of the same molecule?
**A.** Its value is 0.234.

**Q.** For `CC1(C)CC(=O)c2c(C(F)(F)F)nn(-c3ccc(C(N)=O)c(NC4CCC(OC(=O)CN)CC4)c3)c2C1` (configuration not stated), which “NF-kB SEAP reporter activity” value (RAW-Dual [1]; [4]) is on record?
**A.** The value was 0.916.

**Q.** What about the “NF-kB SEAP reporter activity” value (RAW-Dual [1]; [5]) of the same molecule?
**A.** The value was 0.907.

**Q.** `CC#CC(=O)N1CCC(n2c(=O)n(-c3ccc(Oc4ccccc4)cc3)c3c(N)ncnc32)C1.Cl` (configuration not stated) was tested. Which “NF-kB SEAP reporter activity” value (RAW-Dual [1]; [4]) did it give?
**A.** The value was 0.734.

**Q.** And the “NF-kB SEAP reporter activity” value (RAW-Dual [1]; [5])?
**A.** Its value is 0.814.

**Q.** For `CC#CC(=O)N1CCC(n2c(=O)n(-c3ccc(Oc4ccccc4)cc3)c3c(N)ncnc32)C1.Cl` (configuration not stated) (library stock concentration (final ~1000-fold dilution): 10 mM), which “NF-kB SEAP reporter activity” value (RAW-Dual [2]; agonist: LPS (TLR4) 0.1 ug/mL) is on record?
**A.** Its value is 0.647.

**Q.** And the “NF-kB SEAP reporter activity” value (RAW-Dual [2]; [6])?
**A.** The value was 0.662.

**Q.** What about the “NF-kB SEAP reporter activity” value (RAW-Dual [2]; [7]) of the same molecule?
**A.** Its value is 0.378.

**Q.** And the “NF-kB SEAP reporter activity” value (RAW-Dual [2]; [8])?
**A.** Its value is 0.517.

**Q.** With `CCOC(=O)C=P(c1ccccc1)(c1ccccc1)c1ccccc1` as the molecule, how does the “NF-kB SEAP reporter activity” value (RAW-Dual [1]; [4]) read?
**A.** Its value is 0.715.

**Q.** And the “NF-kB SEAP reporter activity” value (RAW-Dual [1]; [5])?
**A.** The value was 1.05.

**Q.** With `CCOC(=O)C=P(c1ccccc1)(c1ccccc1)c1ccccc1` (library stock concentration (final ~1000-fold dilution): 10 mM) as the molecule, how does the “NF-kB SEAP reporter activity” value (RAW-Dual [2]; agonist: LPS (TLR4) 0.1 ug/mL) read?
**A.** Its value is 0.964.

**Q.** What about the “NF-kB SEAP reporter activity” value (RAW-Dual [2]; [6]) of the same molecule?
**A.** Its value is 0.875.

**Q.** And the “NF-kB SEAP reporter activity” value (RAW-Dual [2]; [7])?
**A.** The value was 0.894.

**Q.** What about the “NF-kB SEAP reporter activity” value (RAW-Dual [2]; [8]) of the same molecule?
**A.** The value was 0.912.
